Test results: PubChem BioAssay AID1626 (SRMLSC, 2009)
The whole screen tested about 220,000 compounds, of which about 2,000 (0.91%) were called active. Not shown: some 2% with an inconclusive outcome. Rule as the data show it: inconclusive = inhibition above about 80% without an active follow-up result; inactive = below that; test concentration not stated here. A selection follows. Results with a measured potency or affinity are listed apart.

Experiment: M. tuberculosis H37Rv growth inhibitors, H37Rv strain (AID 1626);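 also: bacteria incubated seven days before Alamar blue readout; 0% = bacteria only wells and 100% = bacteria with antibiotic wells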
Conditions: hits give high values, concentration not given here

| Compound | inhibition |
| --- | --- |
| COC(=O)c1c(NC(=O)CC2SC(N)=NC2=O)sc2c1CCCC2 (centres undefined) | 0.3% (inactive) |
| COC(=O)c1c(NC(=O)CC2SC(N)=NC2=O)sc2c1CCC(C)C2 (centres undefined) | 10.2% (inactive) |
| Nc1nc(CN2CCN(c3ccccc3F)CC2)nc(Nc2ccc3c(c2)OCCO3)n1 | 12.1% (inactive) |
| CC(C)COc1ccc(-c2nnn(CC(=O)N3CCCC3)n2)cc1 | 2.29% (inactive) |
| CCCOc1ccc(-c2nnn(CC(=O)OCC)n2)cc1 | 79.1% (inactive) |
| COCCNC(=O)C(c1ccc(C)o1)N(C(=O)Cn1nnc2ccccc21)c1ccccc1 (centres undefined) | 4.15% (inactive) |
| COc1ccc(N2CCN(C(=O)c3ccc4c(c3)[nH]c(=S)n3c5ccccc5nc43)CC2)cc1 | -4.09% (inactive) |
| O=C(c1ccc2c(c1)[nH]c(=S)n1c3ccccc3nc21)N1CCN(c2ncccn2)CC1 | -5.02% (inactive) |
| Cc1csc2nc(CNS(=O)(=O)c3ccc4c(c3)CCCC4)cn12 | -3.26% (inactive) |
| Cc1cnc(C(=O)Nc2ccc(F)cc2)cn1 | -5.16% (inactive) |
| CC(C)(C)c1ccc(Oc2ccc(NC(=O)C3CC=CCC3C(=O)O)cc2)cc1 (centres undefined) | 3.77% (inactive) |
| Cc1cnc(C(=O)Nc2ccc(C(C)C)cc2)cn1 | 13.7% (inactive) |
| CCc1ccc(NC(=O)C2CC=CCC2C(=O)O)cc1 (centres undefined) | -2.56% (inactive) |
| O=S(=O)(NC1CCCCCCC1)c1cccs1 | 2.84% (inactive) |
| CC/C=C\[C@H](O)[C@H](O)C1=C(C)C(=O)[C@]2(O1)C(=O)N[C@@](OC)(C(=O)c1ccccc1)C2O (some centres undefined) | -6.03% (inactive) |
| CCOC(=O)C(/C(C)=N/NC(=O)C1CC1c1ccccc1)C(C)C (centres undefined) | 2.71% (inactive) |
| CCCCc1nc2sc3c(SCC(=O)NCc4ccco4)ncnc3c2c2c1CCC2 | -4.26% (inactive) |
| CCCCc1nc2sc3c(=O)n(N)cnc3c2c2c1CCC2 | -0.89% (inactive) |
| COCCCNC(=O)c1c(NC(=O)C2COc3ccccc3O2)sc2c1CCCC2 (centres undefined) | -1.45% (inactive) |
| COc1ccc(OC)c(S(=O)(=O)N2Cc3ccccc3CC2C(=O)O)c1 (centres undefined) | -11.6% (inactive) |

| Compound | inhibition |
| --- | --- |
| CC(=O)Nc1ccc(NC(=O)CCCCCN2C(=O)c3ccccc3C2=O)cc1 | 1.79% (inactive) |
| CCN1/C(=C2\SC(=S)N(Cc3ccccc3)C2=O)Sc2ccccc21 | 5.93% (inactive) |
| CCN1/C(=C\C=C2\C(=O)N(C)C(=S)N2C)Sc2ccccc21 | 16% (inactive) |
| CC(=O)Nc1ccc2c(c1)nc1n2CCN(C(C)c2ccccc2)C1 (centres undefined) | 5.76% (inactive) |
| O=C(c1ccc(F)cc1)N1CCCCC(S(=O)(=O)c2ccccc2)C1=O (centres undefined) | 6.14% (inactive) |
| N#CCSc1nc2ccccc2c(=O)n1CCCC(=O)NCC1CCCO1 (centres undefined) | -1.98% (inactive) |
| Cc1ccc(C(=O)OCC(=O)c2ccc[nH]2)s1 | 7.67% (inactive) |
| O=C(COC(=O)c1ccc[nH]c1=O)c1ccc(Cl)s1 | -0.06% (inactive) |
| O=C1NC(O)(c2ccccc2)Oc2ccccc21 (centres undefined) | -6.9% (inactive) |
| Cc1[nH][nH]c(=O)c1C(c1ccc(-c2ccc(Cl)c(Cl)c2)o1)c1c(C)[nH][nH]c1=O | 60.8% (inactive) |
| Cc1[nH][nH]c(=O)c1C(c1ccc(-c2ccc(F)cc2)o1)c1c(C)[nH][nH]c1=O | 4.51% (inactive) |
| O=C(CN1CCC(N2CCCCC2)CC1)N1CCOCC1 | 5.06% (inactive) |
| CCOC(=O)N1CCN(C(c2ccc(C(C)C)cc2)c2sc3nc(C)nn3c2O)CC1 (centres undefined) | 0.52% (inactive) |
| COc1ccc(Cl)cc1S(=O)(=O)NCc1cccnc1 | -12% (inactive) |
| O=S(=O)(Nc1ccc(-c2nnc(SCc3ccc(Cl)cc3)o2)cc1)c1ccccc1 | 5.83% (inactive) |
| Cc1cccc(OCc2nnc(SCc3cc(=O)[nH]c4ccccc34)n2-c2ccccc2)c1 | 4.6% (inactive) |
| O=c1cc(CSc2nnc(COc3ccccc3)n2-c2ccccc2)c2ccccc2[nH]1 | 3.7% (inactive) |
| COc1ccc(-c2cc(C(=O)Nc3cc(OC)c(OC)c(OC)c3)no2)cc1OC | -1.57% (inactive) |
| COCCNC(=O)c1cc(-c2ccc(OC)c(OC)c2)on1 | 6.55% (inactive) |
| CCOC(=O)c1ccc(NC(=O)CSc2nc3c(c(=O)n2CC)SC(C)C3)cc1 (centres undefined) | 7.17% (inactive) |

| Compound | inhibition |
| --- | --- |
| CC(=O)OCCNc1cc(SC(C)C)c2nonc2c1[N+](=O)[O-] | 1.55% (inactive) |
| CCCSc1cc(NCCOC(=O)CCC)c([N+](=O)[O-])c2nonc12 | 56.8% (inactive) |
| CCCSc1cc(NCCOC(C)=O)c([N+](=O)[O-])c2nonc12 | 2.64% (inactive) |
| CC(C)CCSc1cc(NCCO)c([N+](=O)[O-])c2nonc12 | -2.23% (inactive) |
| COC(=O)c1cc2ccsc2n1CC(=O)Nc1cc(C)cc(C)c1 | -0.8% (inactive) |
| Cc1cc(NCCOCCO)n2ncc(-c3ccc(Cl)cc3)c2n1 | 8.65% (inactive) |
| CC(C)Nc1cc(C(C)(C)C)nc2c(-c3ccccc3)cnn12 | -1.54% (inactive) |
| CC(C)(C)c1cc(C(F)(F)F)n2ncc(-c3ccccc3)c2n1 | 3.89% (inactive) |
| Cc1cc(NCCCN2CCOCC2)n2ncc(-c3ccc(Cl)cc3)c2n1 | 4.89% (inactive) |
| CCCc1cc(=O)oc2c(C)c(OCC(=O)c3ccc(N4CCCC4)cc3)ccc12 | 15.8% (inactive) |
| COCCNC(=O)c1onc(CSc2ccc(C(C)C)cc2)c1C(=O)O | -18.6% (inactive) |
| O=C1C2C3CCC(C3)C2C(=O)N1c1ccc(OS(=O)(=O)c2ccccc2)cc1 (centres undefined) | -1.92% (inactive) |
| CCOC(=O)c1nn(-c2ccc(Cl)cc2)c2nc(CC)c(C#N)c(=O)n12 | 1.58% (inactive) |
| Cc1cc(C)cc(OCC(=O)OC/C(O)=C(\C#N)c2nc3ccccc3[nH]2)c1 | 13% (inactive) |
| COCC(=O)OC/C(O)=C(\C#N)c1nc2ccccc2[nH]1 | 43.4% (inactive) |
| N#C/C(=C(/O)COC(=O)CSc1ccc(Cl)cc1)c1nc2ccccc2[nH]1 | 76.2% (inactive) |
| Cc1cccc(C)c1OCC(=O)OC/C(O)=C(\C#N)c1nc2ccccc2[nH]1 | 3.83% (inactive) |
| Cc1cc(Br)ccc1SCC(=O)OC/C(O)=C(\C#N)c1nc2ccccc2[nH]1 | 77.9% (inactive) |
| CC(C)C(=O)OC/C(O)=C(\C#N)c1nc2ccccc2[nH]1 | -0.61% (inactive) |
